Bioassay records as filed in PubChem BioAssay.
TRHR agonist: agonists of human TRH receptor; TRHR cells, calcium flux fluo-8, FDSS agonist mode; activation, % at 2 µM; hit rate 0.18% among 360,000; AID 493084
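Agonist-mode FDSS calcium read (Ex 480/Em 530, 1 s cycles) in 1536-well TRHR cells with fluo-8 dye, after 10-cycle baseline and 23 nL compound addition; TRH at EC20 (10 nM final) added afterwards for the enhancer phase.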
D1 ag: activates the human D1 dopamine receptor. P21728. HEK293 T-REx D1 cells, calcium flux, agonist mode. activation, % at 2 µM. hit rate 1% among 360,000
Target sequence (P21728 whole entry, looked up): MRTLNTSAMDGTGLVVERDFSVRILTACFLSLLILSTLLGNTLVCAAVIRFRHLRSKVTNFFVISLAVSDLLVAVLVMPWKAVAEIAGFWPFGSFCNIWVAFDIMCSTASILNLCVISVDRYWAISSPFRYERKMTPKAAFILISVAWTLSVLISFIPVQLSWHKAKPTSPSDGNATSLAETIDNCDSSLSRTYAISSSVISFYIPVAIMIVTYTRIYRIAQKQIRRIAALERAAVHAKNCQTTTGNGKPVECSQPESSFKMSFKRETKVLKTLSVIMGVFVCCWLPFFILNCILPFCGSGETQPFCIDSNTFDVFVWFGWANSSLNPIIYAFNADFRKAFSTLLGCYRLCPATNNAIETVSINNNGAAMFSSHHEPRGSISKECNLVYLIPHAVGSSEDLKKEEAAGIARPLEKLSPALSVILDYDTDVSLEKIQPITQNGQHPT
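Tetracycline-induced HEK293 TREx D1 cells, force-coupled to calcium signalling, were dye-loaded with a no-wash calcium kit. Compound was pin-added after a 10 s baseline. Fluorescence was read kinetically at 1 cycle/s for 180 s, with calcium rises flagged as agonism.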
D1 antag: blocks dopamine activation of the human D1 receptor; HEK293 TREx D1 cells, calcium flux, dopamine EC80; stronger effect = lower value; AID 504652; activity change, negative = inhibition, % at 10 µM; hit rate 3.2% among 360,000; P21728; in the data active = activity change below about -30%
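After overnight tetracycline induction at 30 C, force-coupled D1 HEK293 cells took up a no-wash calcium dye at room temperature. Compounds were added and monitored 180 s, and the response to EC80 dopamine was then recorded.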
TRHR PAM: allosteric enhancers of human TRH receptor; P34981; TRHR cells, fluo-8 calcium fluorescence, EC20 TRH enhancement; enhancement, % at 2 µM; hit rate 0.66% among 360,000; AID 493056; in the data active = enhancement above about 30%
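TRHR-expressing cells loaded with fluo-8 calcium dye were read kinetically (ex 480/em 530) during compound addition, then stimulated with an EC20 of TRH (10 nM final). Enhancement of the Gq-mediated intracellular calcium response was scored.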
D1 PAM: human D1 dopamine receptor positive modulation. HEK293 TREx D1 cells, calcium flux, dopamine EC20 potentiation. P21728. AID 504651. potentiation, % at 10 µM. hit rate 0.036% among 360,000; in the data active = potentiation above about 30%
Each line names hits and unclear results; the compound was inactive in the other large screens. In the library only some 4.6% were active in any assay of this set; here they are far more common. Rule as the data show it, unless noted: active = activation above about 30%; inactive = the rest.

CCCCn1c(=N)n(CC(O)COc2ccccc2)c2ccccc21 (stereo not drawn)	none
COc1ccc(C2=NOC(C(=O)NCc3cccnc3)C2)cc1 (stereo not drawn)	none
O=[N+]([O-])c1cccc(-c2ccc(/C=N/Nc3nc(N4CCCCC4)nc(N4CCCCC4)n3)o2)c1	none
CN(C)CCN(Cc1ccco1)C(=O)c1oc2ccccc2c1NC(=O)COc1ccccc1	D1 antag -40.3
CCOc1ccc(C(=O)Nc2cccc(C)n2)cc1	TRHR PAM 41
COc1ccccc1NC(=O)C/C(C)=N/NC(=O)c1ccccn1	D1 antag -38
Cc1cccc(C(=O)NNC(=O)c2c(-c3ccccc3Cl)noc2C)c1O	TRHR PAM 30.8
COc1ccccc1N1CCN(C(=O)c2ccc3c(c2)NC(=O)C(CSCc2ccccc2C)N3)CC1 (stereo not drawn)	none
COc1cccc(CNCc2ccc(OC)c3ccccc23)c1OC	D1 ag 50, D1 antag -41
CC1CCN(C(=O)Cn2c(SCC(=O)Nc3ccc(F)cc3)nc3ccccc32)CC1	none
O=c1[nH]c2ccc(NCc3ccc(-c4ccc(Cl)cc4)o3)cc2[nH]1	none
CC1c2[nH]c3ccccc3c2CCN1C(=O)Nc1ccccc1 (stereo not drawn)	D1 antag -36
N#Cc1ccc(/C=C/C(=O)c2ccco2)cc1	none
COc1ccc2[nH]c(C(=O)N3CCNCC3)cc2c1OC	D1 antag -41
CCc1cccc(NC(=O)CCCSc2nc3ccccc3[nH]2)c1	D1 antag -36
COc1ccc(NC(=S)NNC(=O)COc2ccc(Cl)cc2Cl)cc1	D1 ag 44
Cc1cc(Nc2ccccc2C)n2nc(Cc3ccc(Cl)cc3)nc2n1	none
C/C(=N\OCC(=O)N/N=C/c1ccccc1)c1cccs1	TRHR PAM 35.1
CN(c1cccc(NC(=O)c2ccc(Cl)c(S(=O)(=O)Nc3ccccc3)c2)c1)S(C)(=O)=O	D1 antag -42
CCOc1cccc2sc(N(CCCN(C)C)C(=O)Cc3ccccc3)nc12	D1 ag 36.8
CCCCC(=O)Nc1ccc(C(=O)NCCc2ccccc2)cc1	none
O=C(/C=C/c1cccs1)Nc1nc(-c2ccccc2)cs1	D1 antag -36
COc1ccc(C2NC(=O)C(C#N)=C(S)N2c2cccc(C)c2)cc1OC (stereo not drawn)	D1 antag -61.4
COc1cccc(CNC(=O)Cn2c(=O)oc3cc(S(=O)(=O)N4CCCC4)ccc32)c1	D1 antag -31
C=CCn1c(COc2cccc3ccc(C)nc23)nnc1SCC(=O)OC	none
C=CCn1c(COc2ccccc2F)nnc1SCCN1C(=O)c2ccccc2C1=O	TRHR PAM 38.4
CN(C)S(=O)(=O)N1CCC(Oc2cccc(C(=O)NCCC3=CCCCC3)c2)CC1	D1 ag 31, D1 antag -31
COc1cccc(C(=O)Nc2nc3c(s2)CN(C)CC3)c1	D1 ag 98.9
CCSC1=NCCN1S(=O)(=O)c1ccc(NC(C)=O)cc1	none
CCC1C/C(=C/c2ccco2)C(=O)/C(=C/c2ccco2)C1 (stereo not drawn)	D1 ag 36.9
Cc1ccc(N/N=C(\C#N)C(=O)c2ccsc2)cc1	D1 antag -47
Cc1ccc(C(=O)Nc2cc(C(F)(F)F)ccc2-n2cncn2)o1	none
O=C(CN1C(=O)c2ccccc2C1=O)N1CCN(c2ccccn2)CC1	D1 antag -30.3
CCOC(=O)C1CCCN(C(=O)c2ccc3c(c2)NC(=O)C(N2CCOCC2)S3)C1 (stereo not drawn)	D1 antag -30.7
CCN(CC)CCCNC(=O)CCCn1ncn2c(cc3occc32)c1=O	none
COc1cccc(NC(=O)Cn2c(=O)n(CCCCC(=O)NCc3ccc4c(c3)OCO4)c(=O)c3ccccc32)c1	none
CC(Sc1nnc(-c2cccnc2)n1N)C(=O)N1CCOCC1 (stereo not drawn)	none
CCN(CC)CCNC(=O)/C(=N\O)c1ccccn1	none
COc1ccc(CCNC(=O)c2ccc3c(c2)N(Cc2ccccc2F)C(=O)c2ccccc2S3=O)cc1OC (stereo not drawn)	none
CCOC(=O)C1CCCN(C(=O)c2cc(-c3ccc(C)cc3)on2)C1 (stereo not drawn)	D1 antag -49.0
